Counter-ions that a name gives are not always drawn.
Assays:
Test in all cases: phenotypically active (imaging signature differs from DMSO and reproducible) at any of 0.3-9 uM (binary (1 = active, 0 = inactive)); higher = active
Conditions in all cases: treatment time: 24 h
A549-ACTB-RAB5A = tested on: A549-ACTB-RAB5A
In short: (§1)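 The reporter lines, fifteen in total and built by gene editing in A549, HepG2 and WPMY1 cells, used BFP for segmentation alongside GFP and RFP/FusionRed markers. Each was treated at 0.3, 1, 3 or 9 µM for 24 h in four wells and then imaged live, with live-cell features normalised to solvent control wells. Deviation meant ≥3 of 4 wells beyond the 95th percentile of control Euclidean distances; reproducibility meant a median replicate Pearson correlation above the 95th percentile of non-replicates. Only conditions meeting both were scored as phenotypically active.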

A549-CANX-COX4 = tested on: A549-CANX-COX4
In short: as §1

A549-GM130-SQSTM1 = tested on: A549-GM130-SQSTM1
In short: as §1

A549-TP53BP1-CLTA = tested on: A549-TP53BP1-CLTA
In short: as §1

A549-TUBA1B-RELA = tested on: A549-TUBA1B-RELA
In short: as §1

HepG2-ACTB-RAB5A = tested on: HepG2-ACTB-RAB5A
In short: as §1

HepG2-CANX-COX4 = tested on: HepG2-CANX-COX4
In short: as §1

HepG2-GM130-SQSTM1 = tested on: HepG2-GM130-SQSTM1
In short: as §1

HepG2-TP53BP1-CLTA = tested on: HepG2-TP53BP1-CLTA
In short: as §1

HepG2-TUBA1B-RELA = tested on: HepG2-TUBA1B-RELA
In short: as §1

WPMY1-ACTB-RAB5A = tested on: WPMY1-ACTB-RAB5A
In short: as §1

WPMY1-CANX-COX4 = tested on: WPMY1-CANX-COX4
In short: as §1

WPMY1-GM130-SQSTM1 = tested on: WPMY1-GM130-SQSTM1
In short: as §1

WPMY1-TP53BP1-CLTA = tested on: WPMY1-TP53BP1-CLTA
In short: as §1

WPMY1-TUBA1B-RELA = tested on: WPMY1-TUBA1B-RELA
In short: as §1

Measured: phenotypically active

Cc1[nH]c2ccccc2c1CCNC(=O)c1ccccc1F
inactive: A549-ACTB-RAB5A 0 | A549-CANX-COX4 0 | A549-GM130-SQSTM1 0 | A549-TP53BP1-CLTA 0 | A549-TUBA1B-RELA 0 | HepG2-ACTB-RAB5A 0 | HepG2-CANX-COX4 0 | HepG2-GM130-SQSTM1 0 | HepG2-TP53BP1-CLTA 0 | HepG2-TUBA1B-RELA 0 | WPMY1-ACTB-RAB5A 0 | WPMY1-CANX-COX4 0 | WPMY1-GM130-SQSTM1 0 | WPMY1-TP53BP1-CLTA 0 | WPMY1-TUBA1B-RELA 0

O=C1CN2Cc3c(ccc(Cl)c3Cl)N=C2N1 [Anagrelide hydrochloride]
inactive: A549-ACTB-RAB5A 0 | A549-CANX-COX4 0 | A549-GM130-SQSTM1 0 | A549-TP53BP1-CLTA 0 | A549-TUBA1B-RELA 0 | HepG2-ACTB-RAB5A 0 | HepG2-CANX-COX4 0 | HepG2-GM130-SQSTM1 0 | HepG2-TP53BP1-CLTA 0 | HepG2-TUBA1B-RELA 0 | WPMY1-ACTB-RAB5A 0 | WPMY1-CANX-COX4 0 | WPMY1-GM130-SQSTM1 0 | WPMY1-TP53BP1-CLTA 0 | WPMY1-TUBA1B-RELA 0

COC(=O)c1c(C)cc(OC(=O)c2c(C)cc(O)c(C=O)c2O)c(C)c1O [Atranorin]
inactive: A549-ACTB-RAB5A 0 | A549-CANX-COX4 0 | A549-GM130-SQSTM1 0 | A549-TP53BP1-CLTA 0 | A549-TUBA1B-RELA 0 | HepG2-ACTB-RAB5A 0 | HepG2-CANX-COX4 0 | HepG2-GM130-SQSTM1 0 | HepG2-TP53BP1-CLTA 0 | HepG2-TUBA1B-RELA 0 | WPMY1-ACTB-RAB5A 0 | WPMY1-CANX-COX4 0 | WPMY1-GM130-SQSTM1 0 | WPMY1-TP53BP1-CLTA 0 | WPMY1-TUBA1B-RELA 0

CN(C)/N=N/c1[nH]cnc1C(N)=O [dacarbazine]
inactive: A549-ACTB-RAB5A 0 | A549-CANX-COX4 0 | A549-GM130-SQSTM1 0 | A549-TP53BP1-CLTA 0 | A549-TUBA1B-RELA 0 | HepG2-ACTB-RAB5A 0 | HepG2-CANX-COX4 0 | HepG2-GM130-SQSTM1 0 | HepG2-TP53BP1-CLTA 0 | HepG2-TUBA1B-RELA 0 | WPMY1-ACTB-RAB5A 0 | WPMY1-CANX-COX4 0 | WPMY1-GM130-SQSTM1 0 | WPMY1-TP53BP1-CLTA 0 | WPMY1-TUBA1B-RELA 0

O=C(Nc1c(Cl)cncc1Cl)c1ccc(OC(F)F)c(OCC2CC2)c1 [roflumilast]
inactive: A549-ACTB-RAB5A 0 | A549-CANX-COX4 0 | A549-GM130-SQSTM1 0 | A549-TP53BP1-CLTA 0 | A549-TUBA1B-RELA 0 | HepG2-ACTB-RAB5A 0 | HepG2-CANX-COX4 0 | HepG2-GM130-SQSTM1 0 | HepG2-TP53BP1-CLTA 0 | HepG2-TUBA1B-RELA 0 | WPMY1-ACTB-RAB5A 0 | WPMY1-CANX-COX4 0 | WPMY1-GM130-SQSTM1 0 | WPMY1-TP53BP1-CLTA 0 | WPMY1-TUBA1B-RELA 0

C=C[C@H]1[C@H](O[C@@H]2O[C@H](CO)[C@@H](O)[C@H](O)[C@H]2O)OC=C2C(=O)NCC[C@H]21 [Bakankosine]
inactive: A549-ACTB-RAB5A 0 | A549-CANX-COX4 0 | A549-GM130-SQSTM1 0 | A549-TP53BP1-CLTA 0 | A549-TUBA1B-RELA 0 | HepG2-ACTB-RAB5A 0 | HepG2-CANX-COX4 0 | HepG2-GM130-SQSTM1 0 | HepG2-TP53BP1-CLTA 0 | HepG2-TUBA1B-RELA 0 | WPMY1-ACTB-RAB5A 0 | WPMY1-CANX-COX4 0 | WPMY1-GM130-SQSTM1 0 | WPMY1-TP53BP1-CLTA 0 | WPMY1-TUBA1B-RELA 0

C[N+](C)(CCCCCC[N+](C)(C)CCCN1C(=O)c2ccccc2C1=O)CCCN1C(=O)c2ccccc2C1=O [W-84 dibromide]
inactive: A549-ACTB-RAB5A 0 | A549-CANX-COX4 0 | A549-GM130-SQSTM1 0 | A549-TP53BP1-CLTA 0 | A549-TUBA1B-RELA 0 | HepG2-ACTB-RAB5A 0 | HepG2-CANX-COX4 0 | HepG2-GM130-SQSTM1 0 | HepG2-TP53BP1-CLTA 0 | HepG2-TUBA1B-RELA 0 | WPMY1-ACTB-RAB5A 0 | WPMY1-CANX-COX4 0 | WPMY1-GM130-SQSTM1 0 | WPMY1-TP53BP1-CLTA 0 | WPMY1-TUBA1B-RELA 0

OC(CCN1CCCCC1)(c1ccccc1)C1CC2C=CC1C2 (stereo not given) [biperiden]
inactive: A549-ACTB-RAB5A 0 | A549-CANX-COX4 0 | A549-GM130-SQSTM1 0 | A549-TP53BP1-CLTA 0 | A549-TUBA1B-RELA 0 | HepG2-ACTB-RAB5A 0 | HepG2-CANX-COX4 0 | HepG2-GM130-SQSTM1 0 | HepG2-TP53BP1-CLTA 0 | HepG2-TUBA1B-RELA 0 | WPMY1-ACTB-RAB5A 0 | WPMY1-CANX-COX4 0 | WPMY1-GM130-SQSTM1 0 | WPMY1-TP53BP1-CLTA 0 | WPMY1-TUBA1B-RELA 0

C[C@H]1[C@H](C)CC[C@]2(C(=O)O[C@@H]3O[C@H](CO[C@@H]4O[C@H](CO)[C@@H](O[C@@H]5O[C@@H](C)[C@H](O)[C@@H](O)[C@H]5O)[C@H](O)[C@H]4O)[C@@H](O)[C@H](O)[C@H]3O)CC[C@]3(C)C(=CC[C@@H]4[C@@]5(C)C[C@@H](O)[C@H](O)[C@@](C)(CO)[C@@H]5CC[C@]43C)[C@H]12 [Asiaticoside]
inactive: A549-ACTB-RAB5A 0 | A549-CANX-COX4 0 | A549-GM130-SQSTM1 0 | A549-TP53BP1-CLTA 0 | A549-TUBA1B-RELA 0 | HepG2-ACTB-RAB5A 0 | HepG2-CANX-COX4 0 | HepG2-GM130-SQSTM1 0 | HepG2-TP53BP1-CLTA 0 | HepG2-TUBA1B-RELA 0 | WPMY1-ACTB-RAB5A 0 | WPMY1-CANX-COX4 0 | WPMY1-GM130-SQSTM1 0 | WPMY1-TP53BP1-CLTA 0 | WPMY1-TUBA1B-RELA 0

CC(C)[N+](C)(CCOC(=O)C1c2ccccc2Oc2ccccc21)C(C)C [propantheline]
inactive: A549-ACTB-RAB5A 0 | A549-CANX-COX4 0 | A549-GM130-SQSTM1 0 | A549-TP53BP1-CLTA 0 | A549-TUBA1B-RELA 0 | HepG2-ACTB-RAB5A 0 | HepG2-CANX-COX4 0 | HepG2-GM130-SQSTM1 0 | HepG2-TP53BP1-CLTA 0 | HepG2-TUBA1B-RELA 0 | WPMY1-ACTB-RAB5A 0 | WPMY1-CANX-COX4 0 | WPMY1-GM130-SQSTM1 0 | WPMY1-TP53BP1-CLTA 0 | WPMY1-TUBA1B-RELA 0

COC(=O)C1=C(C)NC(C)=C(C(=O)OC(C)C)C1c1cccc2nonc12 (stereo not given) [isradipine]
inactive: A549-ACTB-RAB5A 0 | A549-CANX-COX4 0 | A549-GM130-SQSTM1 0 | A549-TP53BP1-CLTA 0 | A549-TUBA1B-RELA 0 | HepG2-ACTB-RAB5A 0 | HepG2-CANX-COX4 0 | HepG2-GM130-SQSTM1 0 | HepG2-TP53BP1-CLTA 0 | HepG2-TUBA1B-RELA 0 | WPMY1-ACTB-RAB5A 0 | WPMY1-CANX-COX4 0 | WPMY1-GM130-SQSTM1 0 | WPMY1-TP53BP1-CLTA 0 | WPMY1-TUBA1B-RELA 0

Reference: the supplement of paper PMC7411054
